The term viability denotes the share of living cells, or the viability signal relative to a control. One may read the remaining activity as the signal under treatment as a percentage of the control signal. In general, AC50 refers to the concentration at which the activity in the assay is half-maximal. Broadly, the inhibition is the drop in the measured response relative to a control, in per cent. Usually IC50 stands for the concentration that gives 50% inhibition.

Assay [1] is described as follows: P. berghei load reduction in hepatocytes – cell-based, HepG2, luciferase luminescence, HepG2 viability, primary screen (AID 624349; in the data active means parasite load remaining mostly below about 12%, no sharp cut-off; inactive means mostly above about 10%;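 further: 100% = mean of DMSO negative control wells on the same plate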). Particulars: P. berghei liver stage in HepG2, luciferase luminescence, concentration not given here; parasite load remaining: stronger effect = lower value; viability: measured here: HepG2 viability without parasites.
The test system of assay [2] is Aerobactin synthetase IucA (Klebsiella pneumoniae). In words: inhibition of K. pneumoniae IucA enzyme – biochemical, Tocris library, absorbance (AID 1345561).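 Further: 100% = enzyme without compound and 0% = no enzyme.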 The conditions noted are these: purified IucA enzyme assay, absorbance (OD) read-out; stronger effect = lower value;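 tested at 8 µM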.
Assay [3] can be described thus: viability loss in pontine glioma line – cell-based, SU-DIPG-XIII, MIPE4.0, CellTiter-Glo, qHTS, dose response (AID 1347061; cut-off not given, nearly all actives have AC50 up to about 37 µM;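 further: cells exposed to compound for 48 hours before readout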). Particulars: CellTiter-Glo ATP luminescence. Background: ATP-based viability assays read luminescence as a measure of living cells.
Assay [4] is described as follows: growth inhibition of DIPG cells – cell-based, MIPE4.0 library, CellTiter-Glo luminescence, qHTS (AID 1347066; cut-off not given, nearly all actives have AC50 up to about 30 µM;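 further: cells exposed to compound for 48 hours before readout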). The conditions noted are these: SU-DIPG-VI viability, CellTiter-Glo ATP luminescence.
Assay [5] is described as follows: growth inhibition of DIPG cells – cell-based, MIPE5.0 library, qHTS (AID 1347068; cut-off not given, nearly all actives have IC50 up to about 30 µM;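 on IC50: cells exposed to compound for 48 hours before viability readout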). Particulars: SU-DIPG-XXV viability.
The nature of assay [6]: viability loss with induced miR-34 in A549 – imaging, A549 dox-inducible miR-34, nuclei and caspase counts, primary screen (AID 1347080;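 active means compounds whose cell count with miR-34 switched on is under 0.7 times the count with it off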). Particulars: A549 miR-34 inducible, Hoechst nuclei count, 48 h.
Assay [7] can be described thus: galactose survival enhancers in mitochondrial complex I cybrids – cell-based, galactose medium, ATP luminescence, primary screen (AID 1645843;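 active means z-score of at least 1.8 in each of two replicates, scored against plate mean and spread of sample wells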;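 further: positive z means more ATP and so rescue of galactose-driven cybrid death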). Particulars: complex I mutant cybrid cells, 72 h, stronger effect = higher value.
The test system of assay [8] is Hepatitis C virus NS3 helicase. Nature of the assay: blockers of NS3h binding to ssDNA – biochemical, fluorescence polarization, LOPAC1280 library, primary screen (AID 687035; in the data active means inhibition above about 37%). Particulars: Purified HCV NS3 helicase, Cy5-dT15 ssDNA binding fluorescence polarization; stronger effect = higher value; concentration not given here. (In general: In fluorescence polarisation assays a small probe gives low polarisation when free and higher when bound to something large.)

A short description of assay [9]: compounds altering Cy5-DNA-NS3h complex signal – biochemical, LOPAC1280, artefact control for HCV NS3 helicase inhibitor project (AID 687037). Particulars: Cy5-DNA-NS3h complex fluorescence interference counterscreen.
The nature of assay [10]: viability loss in pontine glioma line – cell-based, JHH-DIPG-1, MIPE4.0, CellTiter-Glo, qHTS, dose response (AID 1347062; cut-off not given, nearly all actives have AC50 up to about 27 µM). The conditions noted are these: JHH-DIPG-1 viability, CellTiter-Glo ATP luminescence.
The nature of assay [11]: viability loss in pontine glioma line – cell-based, SU-DIPG-IV, MIPE4.0, CellTiter-Glo, qHTS, dose response (AID 1347063; cut-off not given, nearly all actives have AC50 up to about 30 µM;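 further: compound exposure lasted 48 hours before the viability readout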). The conditions noted are these: CellTiter-Glo ATP luminescence.
Assay [12] is described as follows: viability loss in pontine glioma line – cell-based, SU-DIPG-XIII, MIPE5.0, CellTiter-Glo, qHTS, dose response (AID 1347064; cut-off not given, nearly all actives have AC50 up to about 23 µM;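 on AC50: cells exposed to compound for 48 hours before the viability read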). Particulars: CellTiter-Glo ATP luminescence.
Assay [13] can be described thus: JHH-DIPG-1 glioma cell viability, MIPE5.0 library, CellTiter-Glo luminescence, qHTS (AID 1347067; cut-off not given, nearly all actives have AC50 up to about 26 µM;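 further: cells exposed to compound for 48 hours before readout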). The conditions noted are these: JHH-DIPG-1 glioma viability, CellTiter-Glo ATP luminescence.
Assay [14] in a line: compounds altering HSF1 focus formation in cells – imaging, Selleck Cancer Library (AID 1347162; in the data active means plate-normalised HSF1 focus index below about 0.46). Particulars: human cells, HSF1 nuclear foci imaging, at 10 µM; SSMD: measured here: HSF1 foci SSMD mean; cell count: measured here: cell number; plate-normalised HSF1 focus index: stronger effect = lower value.
A short description of assay [15]: compounds altering circadian rhythm period length – cell-based, LOPAC library, luminescence reporter (AID 2774).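 Further: values are relative to mean of DMSO wells on each plate.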 Particulars: circadian reporter cells, at 7 µM, actives lie on both sides.
Assay [16] is described as follows: blockers of cellular phospholipid synthesis – cell-based, LOPAC library, screen 4, primary screen (AID 1347384). The conditions noted are these: animal cells, phospholipid biosynthesis inhibition screen; at 10 µM.
Assay [17] is described as follows: MELAS cybrid and Rieske KO viability enhancers – cell-based, MELAS cybrids, Rieske KO mouse fibroblasts, CellTiter-Glo, primary screen (AID 1508586;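 active means mean z-score across replicates of 1.96 or higher in either the MELAS or the Rieske mutant cell line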;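 further: z relative to plate mean and SD of compound and empty wells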). The conditions noted are these: low glucose.
Assay [18] in a line: growth inhibition, single agents and combos, ICB984, cell-based, cisplatin or BGB combos, synergistic combos for chromothripsis tumors (AID 1671451).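 Further: cells exposed for 96 hours before readout; 0% = vehicle DMSO and 100% = killing by high DMSO.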 Particulars: ICB984 medulloblastoma cells, drug combinations, stronger effect = higher value.
Setting [19] is: stronger effect = lower value, cell number ratio, induced over uninduced.
Setting [20] is: measured here: relative caspase fold change +Dox/-Dox.
The mark [21] stands for this setting: measured here: total cells with miR-34 induction, stronger effect = lower value.
[22] abbreviates: measured here: total cells without miR-34 induction.

Where “and” joins values, the source holds several entries; their conditions need not be identical. Equal entries are not always repeated. Records with an inconclusive call do not appear. Calls of active or inactive are those of the source. Unless noted, how the calls were made is not given here.

Consider `N#C/C(=C(/N)Sc1ccc(N)cc1)c1ccccc1C(F)(F)F`, for which the parasite load remaining in [1] is 62.2% (inactive). In assay [1], the viability is 76.3%. Moreover, the remaining activity in [2] is 113% (inactive). The AC50 in assay [3] is 18.7 µM (active). For the same compound, the outcome in assay [4] and in assay [5] was inactive. Also, the fold change is 0.944 (inactive) in [6] (setting [19]) and 0.995 in assay [6] (setting [20]). Also, the cell count in assay [6] (setting [21]) was 5510; in assay [6] (setting [22]) it was 5840. In addition, in [7], the z-score was -0.775 (inactive).
Turning to `CCOC(=O)C(C)Oc1cccc2c(=O)n(CC(=O)Nc3ccc4c(c3)OCCO4)ccc12` (configuration not stated), the inhibition in assay [8] was -3% (inactive). Also, the fluorescence ratio (interference) in [9] is 1 (inactive). Also, the remaining activity in assay [2] is 96.6% (inactive). Further, the call in assay [3], in assay [10], in [11], in assay [13] and in [5] was inactive. Besides, the AC50 in [12] is 20.9 µM (active). For the same compound, the fold change in assay [6] (setting [19]) is 0.916 (inactive) and 0.854 (inactive); in [6] (setting [20]), 0.783 and 1.31. For the same compound, the cell count in assay [6] (setting [21]) was 8970 and 6830; in [6] (setting [22]), 9800 and 8000; in assay [14], 6920. Also, the SSMD in assay [14] amounted to 0.942. Besides, the plate-normalised HSF1 focus index in assay [14] is 1.06 (inactive). The z-score in assay [7] was 0.675 (inactive) and 0.45 (inactive).
For `CC(C)N(CCC(=O)c1ccc2ccccc2c1)Cc1ccccc1`, in [15], the period change is 0 h (inactive). Moreover, the parasite load remaining in assay [1] is 28.5% (inactive). In assay [1], this compound yielded a viability of 88.8%. Further, in assay [8], the inhibition is -3% (inactive). Besides, the fluorescence ratio (interference) in assay [9] was 0.9 (inactive). The remaining activity in assay [2] was 113% (inactive). Also, the AC50 is 7.42 µM (active) in [12] and 4.17 µM (active) in assay [13]. For the same compound, the fold change was 1.13 (inactive) and 0.795 (inactive) and 0.953 (inactive) in assay [6] (setting [19]); 1 and 0.533 and 0.643 in [6] (setting [20]). For the same compound, the cell count is 10100 and 6810 and 7420 in [6] (setting [21]); 8940 and 8570 and 7790 in [6] (setting [22]). Besides, the outcome in assay [16] was inactive. Further, the z-score in [17] (MELAS cybrid survival, CellTiter-Glo 48 h, stronger effect = higher value) was -0.331 (inactive); in assay [17] (Rieske KO mouse fibroblast survival, CellTiter-Glo 72 h) it was -0.0503; in [7], -1.29 (inactive) and -0.82 (inactive).
For `CC(C)(C)/[N+]([O-])=C/c1ccc(S(=O)(=O)O)cc1S(=O)(=O)O`, the remaining activity in assay [2] was 104% (inactive). For the same compound, the result in assay [3], in [10], in [11] and in assay [4] was inactive. In addition, the fold change is 1.35 (inactive) in [6] (setting [19]) and 1.12 in assay [6] (setting [20]). Also, the figures for the cell count in [6] (setting [21]) and in [6] (setting [22]) were 7460 and 5520, respectively. Further, the z-score in assay [7] was 2.67 (inactive).
Turning to `O=c1ncccn1[C@@H]1O[C@H](CO)[C@@H](O)[C@H]1O`, in assay [2], the remaining activity was 115% (inactive). For the same compound, the result in [12] and in assay [5] was inactive. Further, the fold change in assay [6] (setting [19]) was 1 (inactive); in assay [6] (setting [20]) it was 1.17. Besides, the cell count is 7460 in [6] (setting [21]) and 7440 in assay [6] (setting [22]). The z-score in assay [7] is -0.025 (inactive). Further, the inhibition in assay [18] (BGB IC20 combo, at 0.005 µM) was 4.35%; in [18] (BGB IC40 combo, at 0.005 µM), -50.2%; in [18] (BGB IC40 combo, at 0.05 µM), -18%; in assay [18] (at 0.5 µM) it was -16.8% (inactive); in [18] (cisplatin combo, at 0.05 µM), -22.2%; in assay [18] (cisplatin combo, at 0.5 µM), -22.8%. Further, the inhibition in assay [18] (cisplatin combo, at 5 µM) is -30.8%; in [18] (measured here: 5 uM single agent, at 5 µM), -3.85%.
With `Cc1ccccc1C(=O)c1ccc(Nc2ccc(Br)cc2N)cc1Cl`, in assay [1], the parasite load remaining was 40.9% (inactive). Also, the viability in assay [1] turned out to be 76.7%. The remaining activity in assay [2] is 120% (inactive). Also, the compound was called inactive in [3]. For the same compound, the AC50 was 20.9 µM (active) in assay [12] and 23.5 µM (active) in assay [13]. Besides, the half-inhibitory concentration (IC50) in [5] is 23.5 µM (active). In addition, the fold change is 0.938 (inactive) in [6] (setting [19]) and 1.33 in [6] (setting [20]). For the same compound, the cell count came out at 6770 in [6] (setting [21]) and 7220 in assay [6] (setting [22]). Besides, in assay [7], the z-score was -0.695 (inactive).
